Only some compounds are listed: those with a hit (about 3.5% of all), similar ones and a draw of the others.
MBD2 inh: blocks human MBD2 binding to methylated DNA; Q9UBB5; TR-FRET, MBD2 binding to methylated oligonucleotide; inhibition, % at 4.4 µM; 370,000 compounds, 0.31% hits; AID 686964; in the data active means inhibition above about 13%
Target sequence (Q9UBB5 whole entry, looked up): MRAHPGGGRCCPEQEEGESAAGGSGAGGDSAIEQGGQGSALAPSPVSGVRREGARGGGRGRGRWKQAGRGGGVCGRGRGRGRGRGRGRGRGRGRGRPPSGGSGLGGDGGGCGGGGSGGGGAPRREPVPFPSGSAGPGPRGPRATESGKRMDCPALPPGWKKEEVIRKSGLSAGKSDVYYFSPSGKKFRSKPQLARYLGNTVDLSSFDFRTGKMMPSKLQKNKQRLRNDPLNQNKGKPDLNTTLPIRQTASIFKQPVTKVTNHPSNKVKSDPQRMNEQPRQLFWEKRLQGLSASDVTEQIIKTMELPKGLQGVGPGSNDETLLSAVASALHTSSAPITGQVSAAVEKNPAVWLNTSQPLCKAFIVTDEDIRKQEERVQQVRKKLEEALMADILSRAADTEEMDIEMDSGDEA
rCAG RNA binder: molecules binding r(CAG) RNA repeats; inhibition, % at 3 µM; r(CAG) RNA repeat, TO-PRO-1 dye displacement fluorescence; 370,000 compounds, 1.3% hits;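 active means inhibition above the plate cutoff, the mean of all test compounds on that plate plus 3 SD, cut at about 35% in these data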;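 further: 0% = DMSO alone and 100% = 100 µM mitoxantrone as full dye displacement; higher means more dye released from RNA so lower well fluorescence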
UHRF1 MBD2 ctr: human UHRF1 methylated DNA binding inhibitors; Q96T88; UHRF1 binding to methylated oligo, TR-FRET; inhibition, % at 4.4 µM; 370,000 compounds, 0.75% hits; AID 687016; in the data active means inhibition above about 21%;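 further: UHRF1 SRA domain binding a hemimethylated CpG hairpin DNA probe; 0% = median of test compound wells and 100% = reference inhibitor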
PG9 binder: PG9 antibody binding by small molecule; inhibition, % at 6.7 µM; 360,000 compounds, 0.43% hits; AID 624416; TR-FRET gp120-PG9 antibody binding; in the data active means inhibition above about 8.5%
DNMT1 block: DNMT1 (human) enzyme inhibition; P26358; DNMT1 molecular beacon, Hinp1I cleavage, fluorescence; inhibition (reported as % activation of signal), % at 10 µM; 360,000 compounds, 0.83% hits; AID 588458; in the data active means inhibition above about 50%
LEDGF integ inh: blocks HIV-1 LEDGF/p75-dependent DNA integration; TR-FRET IN-LEDGF/p75 DNA integration, Eu/Cy5; inhibition, % at 3.7 µM; 370,000 compounds, 0.64% hits;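 active means inhibition above the screen-wide mean plus 3 SD, cut at about 13% in these data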;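 further: signal is the Cy5 over europium emission ratio at 671 and 618 nm; 0% = plate median of compound wells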
rCAG binder conf: r(CAG) RNA repeat binding, confirmation; 4,300 compounds, 70% hits; TO-PRO-1 dye displacement fluorescence; shares compounds with rCAG RNA binder; inhibition, % at 3 µM;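 active means inhibition above a per-plate cutoff, the mean inhibition of sample wells plus 3 SD, cut at about 35% in these data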;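 further: loss of TO-PRO-1 fluorescence as compound displaces dye from 1x1 AA loop RNA; 0% = DMSO only wells and 100% = 100 µM mitoxantrone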
dCAG dye counter: DNA CAG dye complex inhibition counter-screen; shares compounds with rCAG RNA binder; d(CAG) DNA oligo TO-PRO-1 dye displacement, fluorescence; inhibition, % at 3 µM; 4,300 compounds, 94% hits; AID 652068;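 active means inhibition above its plate's cutoff, the mean test-well inhibition plus 3 SD, cut at about 4.8% in these data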;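 further: 0% = DNA dye mix with DMSO and 100% = 100 µM mitoxantrone; hits displace the dye from DNA and so lower well fluorescence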
DNA CAG DR: counter-screen for rCAG binders: inhibitors of DNA CAG TO-PRO-1 complex. shares compounds with rCAG RNA binder. DNA CAG/GTC duplex TO-PRO-1 dye displacement fluorescence. IC50, µM. 250 compounds, 20% hits. AID 686960; in the data active means IC50 below about 10 µM
Numbers without * were called inactive; i = inactive; / = not tested or not shown.

SMILES	MBD2 inh	rCAG RNA binder	UHRF1 MBD2 ctr	PG9 binder	DNMT1 block	LEDGF integ inh	rCAG binder conf	dCAG dye counter	others
O=C(O)/C(=C\c1ccc(C(F)(F)F)cc1)c1ccc(S(=O)(=O)N2CCCC2)s1	-4	37*	1	-1	10	3	25	5.5*
Brc1ccc(-c2nc3c4ccccc4ccn3c2Cc2ccccc2)cc1	0	4	11	1	16	3	/	/
CC(=O)Nc1ccc(S(=O)(=O)Nc2nc3ccccc3nc2Nc2ccc(O)c(C(=O)O)c2)cc1	-6	46*	-2	-3	2	-1	25	4
COc1ccc(NC(=O)CSc2nnc(NC(C)=O)s2)c([N+](=O)[O-])c1	3	55*	2	-1	-2	0	2	0
CCOC(=O)c1c(C)oc2c1cc(NS(=O)(=O)c1ccc(C(=O)O)cc1)c1ccccc12	-6	67*	-2	-3	-26	2	55*	20*
NS(=O)(=O)c1ccc(N/N=C/c2cn(-c3ccccc3)nc2-c2cccs2)cc1	6	36*	1	-2	-26	1	25	15*
COc1cc(C2CC=C(C(=O)O)C(c3ccccc3F)N2S(=O)(=O)c2ccc(C)cc2)cc(OC)c1OC (stereo unspecified)	-5	24	0	/	/	1	/	/
N#Cc1c(-c2ccccc2)nc(SCC(=O)N(c2ccccc2)c2ccccc2)[nH]c1=O	0	73*	2	2	0	-2	82*	41*
Cc1ccc2[nH]c(=O)c(CN(CCc3ccccc3)C(c3nnnn3Cc3ccco3)C(C)C)cc2c1 (stereo unspecified)	-3	37*	-4	1	-10	10	12	8.1*
Cc1cc(C)c(CC(=O)c2ccccc2)c(C)c1	-2	1	0	-1	18	1	/	/
CCOC(=O)c1ccccc1NC(=O)Cc1c(C(=O)O)n(C)c2ccccc12	-5	37*	-4	0	3	0	25	4
Cc1cc(=O)n(CCc2ccccc2)c(O)c1C#N	-3	64*	-7	0	-7	1	11	4.4*
COc1ccccc1-c1cc(NC=O)c2ncc(-c3ccc(S(C)(=O)=O)cc3)n2c1	-2	9	-1	2	6	-1	/	/
O=C(O)c1cccc(N/N=C/c2cn(-c3ccccc3)nc2-c2cccs2)c1	5	48*	4	-2	-30	-1	76*	37*
CCCCCCCCCCCCCCCCCCNc1ccn(C2OC(COP(=O)(O)OCC3OC(n4cc(F)c(=O)[nH]c4=O)CC3O)C(O)C2O)c(=O)n1 (stereo unspecified)	-2	55*	5	-1	80*	4	61*	36*
Cc1ccc(S(=O)(=O)NN=C2CC(C)(C)OC2(C)C)cc1	0	2	0	0	2	-5	/	/
COc1ccc(C2C(C#N)=C(N)Oc3c2c(-c2ccccc2)nn3-c2ccccc2)c(OC)c1OC (stereo unspecified)	-8	42*	3	-2	-4	12	23	10*
COc1cccc2sc(=NC(=O)CS(=O)(=O)c3ccc(Cl)cc3)n(C)c12	-7	4	-7	-4	-4	8	/	/
CC(C)(C)n1nnnc1C(c1ccccc1)N1CCN(c2ncccn2)CC1 (stereo unspecified)	-2	0	-1	1	/	-1	/	/
COC(=O)[C@]12C[C@H](CC(=O)NCCC(C)C)C(=O)N(Cc3cccc4ccccc34)C1=C[C@H](C(C)C)O[C@@H]2C1CC1	-4	0	-3	/	/	-2	/	/
C=CCN(CC#CC1=CCCCC1)Cc1ccccc1	-10	-1	0	/	/	6	/	/
O=C(O)c1[nH]c2ccccc2c1C(c1cc(Br)ccc1O)c1c(C(=O)O)[nH]c2ccccc12	-2	95*	-1	-1	4	9	76*	40*
Cc1ccc(-c2csc(NC(=O)CSc3nc(C)cc(=O)[nH]3)n2)cc1	-3	56*	-4	-1	/	-1	54*	19*
CCC(C(=O)O)n1nc(-c2ccccc2)c2cc(Cl)ccc21 (stereo unspecified)	3	32	1	1	-4	-2	/	/
COc1cc(/C=C2/C(=O)NN(c3cccc(C)c3)C2=O)ccc1OC(=O)c1ccco1	-4	45*	-2	0	7	1	70*	30*	DNA CAG DR=i
SMILES	MBD2 inh	rCAG RNA binder	UHRF1 MBD2 ctr	PG9 binder	DNMT1 block	LEDGF integ inh	rCAG binder conf	dCAG dye counter	others
O=S1(=O)CC(N2CCCCC2)CN1C1CCCCC1 (stereo unspecified)	-2	3	1	-1	7	1	/	/
O=C(O)/C(=C\c1ccccc1OC(F)F)c1ccc(-c2ccccc2)cc1	-1	48*	0	-1	-4	-2	42*	13*
COc1cc(OC)c(NS(=O)(=O)c2cc3[nH]c(=O)c(=O)[nH]c3cc2C)cc1Cl	-1	6	-2	-1	0	1	/	/
O=C(c1ccc2c(c1)OCO2)C1CCCN(Cc2c(F)ccc(F)c2F)C1 (stereo unspecified)	4	-6	12	-1	-2	2	/	/
CCc1nnc(NS(=O)(=O)c2ccc(N=Cc3c(C)[nH]n(-c4cccc(Cl)c4)c3=O)cc2)s1	-3	53*	-7	-2	-9	-1	86*	63*
CC(C)(C)OC(=O)NCc1ccc(CNC(=O)c2nc[nH]c2C(=O)N2CCN(C(=O)OC(C)(C)C)CC2)cc1	-2	-8	-2	-1	2	0	/	/
CCOC(=O)[C@]12CCCCC/C=C\1N(Cc1ccc(OC)cc1)C(=O)[C@H]2CC(=O)NCCCCc1ccccc1	-3	3	-4	/	/	6	/	/
CCCCC[C@@H](C)N1C[C@@H](COCc2ccccc2)Oc2cc(N3CC[C@@H](N(C)C)C3)ccc2S1(=O)=O	2	3	4	0	/	-3	/	/
O=C(NC(C(=O)N/N=C/c1cc([N+](=O)[O-])ccc1O)c1n[nH]c(=O)c2ccccc12)c1ccccc1 (stereo unspecified)	-5	84*	-5	-3	-2	-8	66*	28*
CCC(c1nnnn1-c1ccc2c(c1)OCCO2)N1CCN(c2ccc(C(F)(F)F)cc2[N+](=O)[O-])CC1 (stereo unspecified)	-3	10	-1	-1	/	-4	/	/
COc1ccc2c(c1OC)C(=O)OC2C1c2c(cc3c(c2OC)OCO3)CCN1C (stereo unspecified)	-3	1	0	2	0	3	/	/
O=C(O)c1ccccc1NC(c1ccccc1)c1ccc(Cl)cc1 (stereo unspecified)	5	58*	2	-2	0	1	54*	11*	DNA CAG DR=>30
